In assay [1] the target is Lysosomal acid glucosylceramidase (Homo sapiens) (UniProt P04062). The assay can be described thus: Glucocerebrosidase-p2 (AID 348; in the data active means potency below about 10 µM; further: potency means the concentration at half of the fitted maximal effect). Particulars: purified GBA, blue fluorogenic substrate, 40 min. The procedure, abridged: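 Normal human glucocerebrosidase (0.2 nM) with blue fluorogenic substrate (80 uM final) in citrate/phosphate pH 5.9 with 10mM sodium taurocholate, 0.01% tween-20; 40 min RT, NaOH/glycine stop; fluorescence Ex 365/Em 440; AC50 from a titration from 0.6 nM upwards.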

Assay [2] can be described thus: AP1 Signaling Pathway (AID 357). Further: on the % scale 0 is the no-effect control and ±100 the full control effect. Particulars: ME-180 AP-1-bla reporter, EGF-induced, beta-lactamase ratio, 5 h; at 7.69 µM (top of the series) unless noted. The gist of the method: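 Read-out was the 460nm/530nm emission ratio (excitation 405nm) after CCF4 loading for 2.5 hours at room temperature. Cells carried an AP-1-driven beta-lactamase reporter, were stimulated with EC50 EGF plus compound for 5 hours, and AC50 values came from titrations.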

For assay [3], the target named is Cytochrome P450 1A2 (Homo sapiens) (UniProt P05177). Description: p450-cyp1a2 (AID 410; calls by dose curve; further: potency means the concentration at half of the fitted maximal effect). To be noted: recombinant CYP1A2, luciferin-ME demethylation, luminescence; series mostly up to 57 µM. The gist of the method: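 Luminescent demethylation readout: Luciferin-ME (100uM, equal to Km) turned over by 20nM CYP1A2 for 60 min at room temperature after NADPH regeneration addition, following 10 min compound preincubation. Normalization used 57 uM furafylline as full inhibition.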

Assay [4] in a line: NFAT Signaling Pathway (AID 444).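 Further: carbachol stimulus at about its EC50 of 1 µM final; on the % scale 0 is the no-effect control and ±100 the full control effect.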 To be noted: Jurkat NFAT-bla M1, carbachol, beta-lactamase ratio, 5 h; at 7.69 µM (top of the series) unless noted. The gist of the method:
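Jurkat cells with NFAT-driven β-lactamase reporter and co-expressed M1 receptor, stimulated with carbachol (final 1 uM, ~EC50), compound titration, 5 h at 37 °C. CCF4 loaded 1 h at RT; 460/530 nm ratio gave %activity and AC50.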

Assay [5] in a line: Stat Signaling Pathway (AID 446).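 Further: ME-180 cervical cancer cells given 40 pM IL-6 alongside compound; SIE-controlled beta-lactamase reporter measured as 460/530 nm FRET emission ratio; on the % scale 0 is the no-effect control and ±100 the full control effect.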 Particulars: ME-180 SIE beta-lactamase reporter, IL-6 stimulated, 5 h; at 7.69 µM (top of the series) unless noted. The procedure, abridged: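 FRET read-out (405 nm excitation, 460/530 nm emission) of a beta-lactamase reporter under a STAT-inducible element in ME-180 cervical carcinoma cells. Cells with compound receive 40 pM IL-6 for 5 h. Values are normalised to AC90 stimulation and AC90 JAK-inhibitor controls.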

Assay [6] addresses Glucocorticoid receptor (Homo sapiens) (UniProt P04150). The assay can be described thus: GR-GFP Redistribution (AID 450;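 active means compounds whose dose series gives a full or clear partial fitted curve of increased nuclear translocation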; further: potency means the concentration at half of the fitted maximal effect). To be noted: U2OS GR-GFP nuclear translocation, laser cytometry, 2 h.
Assay [7] has the same target. The assay can be described thus: GR-EFC Redistribution (AID 451; calls by dose curve; further: potency means the concentration at half of the fitted maximal effect). Particulars: CHO-K1 GR-EFC translocation, beta-gal luminescence, 2 h. The procedure, abridged:
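CHO-K1 cells expressing nuclear EA and GR-ED fragments of b-gal; compounds titrated up to 46 uM final, 2 h at 37 C. GR nuclear translocation read as complemented b-gal luminescence after 1 h RT detection.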

Assay [8] deals with Mitogen-activated protein kinase 10 (Mus musculus) (UniProt Q61831). Description: JNK3 AlphaScreen Assay (AID 530).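 Further: kinase came from lysate of stimulated human HepG2 cells; signal reports phosphorylation of biotinylated GST-cJun 1-79 at Ser73 with 10 µM ATP; on the % scale 0 is the no-effect control and ±100 the full control effect.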 Particulars: JNK3 lysate, c-Jun phosphorylation; series mostly up to 57.1 µM. The gist of the method:
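Activity was read by AlphaScreen after JNK3-containing HepG2 lysate (cytokine pre-activated) phosphorylated biotinylated GST-cJun with 10 uM ATP at room temperature. Phospho-Ser73 cJun antibody with Protein-A acceptor beads provided detection.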
(In general: Bead proximity is the source of the signal in Alpha formats.)

In assay [9] the target is 3',5'-cyclic-AMP phosphodiesterase 4B (Homo sapiens) (UniProt Q07343). Description: qHTS Assay for Inhibitors of PDE-IV (AID 607; active means well fitted activation curve with a large enough effect in the main read-out, with a control signal flat, not every such curve was filed as active; further: % of control where 0% means no effect). To be noted: HEK293 ACTOne CNG channel cells, membrane potential fluorescence; series mostly up to 22.9 µM. The gist of the method: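 Cell-based read-out of cAMP via a modified cyclic nucleotide-gated channel and membrane potential dye (535/590 nm) in HEK293 cells expressing PDE4 endogenously. Compounds tested up to 22.9 uM final; 100 uM RO 20-1724 reference.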

Assay [10] has as its target Cytochrome P450 3A4 (Homo sapiens) (UniProt P08684). The assay can be described thus: qHTS Assay for Inhibitors and Substrates of Cytochrome P450 3A4 (AID 884; active means well fitted curve in the direction sought with a large enough effect; an effect the other way counts as inactive or inconclusive; further: on the % scale 0 is the no-effect control and ±100 the full control effect; nearly all actives have a fitted effect of over 50% in size). Particulars: recombinant CYP3A4, Luciferin-PPXE luminescence; series mostly up to 57.1 µM. The procedure, abridged: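 Luminescent readout of luciferin produced by CYP3A4 (20 nM) dealkylation of Luciferin-PPXE, 25 uM (its KM). NADPH-driven reaction ran 60 min at RT after 10 min compound preincubation; data scaled to 57 uM ketoconazole as 100% inhibition.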

A short description of assay [11]: Primary qHTS for small molecule stabilizers of the endoplasmic reticulum resident proteome: Secreted ER Calcium Modulated Protein (SERCaMP) assay (AID 1508630; active means well fitted curve in the direction sought with a large enough effect; an effect the other way counts as inactive or inconclusive; further: on the % scale 0 is the no-effect control and ±100 the full control effect). Particulars: SH-SY5Y GLuc-SERCaMP (Gaussia luciferase released on ER calcium loss) secretion, thapsigargin, luminescence; series mostly up to 38.4 µM. The procedure, abridged:
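The SH-SY5Y reporter protocol was run at 3 concentrations up to 38.3 uM (primary) or 11 concentrations (follow-up): 16 h compound, 100 nM thapsigargin for 4 h, then extracellular luciferase luminescence.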
Background: Quantitative high-throughput screening tests each substance at several concentrations.

Assay [12] is described as follows: qHTS Assay for Identification of Small Molecule Agonists for Hypoxia Response Element Signaling Pathway (AID 914; active means well fitted activation curve with a large enough effect in the signal ratio, with a control signal flat, not every such curve was filed as active; the % refers to the signal ratio; further: % of control where 0% means no effect). To be noted: ME-180 (cervical carcinoma) HRE-bla reporter, beta-lactamase ratio, CoCl2, 17 h; activation: stronger effect = higher value. The gist of the method: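 Reporter activity (beta-lactamase, CCF4 460nm/530nm ratio) in HRE-bla ME-180 cells is recorded after 17 h compound exposure with EC50 CoCl2 at 37 degrees Celsius. AC50 values come from titration data.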

In assay [13] the target is Cytochrome P450 3A4 (Homo sapiens) (UniProt P08684). Description: qHTS Assay for Activators of Cytochrome P450 3A4 (AID 885; active means well fitted curve in the direction sought with a large enough effect; an effect the other way counts as inactive or inconclusive; further: nearly all actives have a fitted effect of over 65% in size). Particulars: recombinant CYP3A4, Luciferin-PPXE luminescence, 60 min; series mostly up to 57.1 µM. The procedure, abridged: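 Luminescent readout of luciferin formed from 25 uM Luciferin-PPXE (KM level) by 20 nM CYP3A4 in 200 mM KPO4, with 60 min NADPH-driven reaction at room temperature after 10 min compound exposure. Ketoconazole (57 uM) defined 100% inhibition.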

For assay [14], the target named is Cytochrome P450 2C9 (Homo sapiens) (UniProt P11712). The assay can be described thus: qHTS Assay for Inhibitors and Substrates of Cytochrome P450 2C9 (AID 883; active means well fitted curve in the direction sought with a large enough effect; an effect the other way counts as inactive or inconclusive; further: potency means the concentration at half of the fitted maximal effect; nearly all actives have a fitted effect of over 60% in size). Particulars: recombinant CYP2C9, luciferin-H luminescence, 60 min; series mostly up to 57.1 µM. The procedure, abridged: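 10nM CYP2C9 + 100uM Luciferin-H (=KM), 25mM KPO4; cpd 10 min 37C; NADPH regen, 60 min 37C; stop/detect with P450 Glo-Buffer 20 min; luminescence. Norm. to 57uM sulphaphenazole as full inhibition.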

Values without a mark were called inactive. Inconclusive results are not listed. Calls of active or inactive are those of the source. Unless noted, the call rests on the fitted dose curve; in most records, active means well fitted curve in either direction with a large enough effect (not every such curve was filed as active); inconclusive means small, poorly fitted or top-dose-only effect, or another doubt; inactive means flat fitted curve, though single readings scatter.

Cytochrome P450 3A4 (Homo sapiens), sequence (P08684 whole entry, looked up): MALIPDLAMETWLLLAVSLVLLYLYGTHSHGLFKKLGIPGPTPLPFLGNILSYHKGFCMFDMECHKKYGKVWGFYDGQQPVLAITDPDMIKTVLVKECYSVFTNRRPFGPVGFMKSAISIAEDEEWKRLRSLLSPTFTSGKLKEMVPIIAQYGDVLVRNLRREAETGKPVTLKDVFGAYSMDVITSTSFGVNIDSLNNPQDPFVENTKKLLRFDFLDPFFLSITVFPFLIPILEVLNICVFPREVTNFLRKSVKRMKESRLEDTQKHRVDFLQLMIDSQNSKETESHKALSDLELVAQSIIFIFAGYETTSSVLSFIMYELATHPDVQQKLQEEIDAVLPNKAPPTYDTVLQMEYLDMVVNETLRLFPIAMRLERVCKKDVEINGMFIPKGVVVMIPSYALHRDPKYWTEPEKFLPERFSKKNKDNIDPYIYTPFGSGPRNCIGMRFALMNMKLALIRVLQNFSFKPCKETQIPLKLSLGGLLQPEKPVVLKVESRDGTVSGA
3',5'-cyclic-AMP phosphodiesterase 4B (Homo sapiens), sequence (Q07343 whole entry, looked up): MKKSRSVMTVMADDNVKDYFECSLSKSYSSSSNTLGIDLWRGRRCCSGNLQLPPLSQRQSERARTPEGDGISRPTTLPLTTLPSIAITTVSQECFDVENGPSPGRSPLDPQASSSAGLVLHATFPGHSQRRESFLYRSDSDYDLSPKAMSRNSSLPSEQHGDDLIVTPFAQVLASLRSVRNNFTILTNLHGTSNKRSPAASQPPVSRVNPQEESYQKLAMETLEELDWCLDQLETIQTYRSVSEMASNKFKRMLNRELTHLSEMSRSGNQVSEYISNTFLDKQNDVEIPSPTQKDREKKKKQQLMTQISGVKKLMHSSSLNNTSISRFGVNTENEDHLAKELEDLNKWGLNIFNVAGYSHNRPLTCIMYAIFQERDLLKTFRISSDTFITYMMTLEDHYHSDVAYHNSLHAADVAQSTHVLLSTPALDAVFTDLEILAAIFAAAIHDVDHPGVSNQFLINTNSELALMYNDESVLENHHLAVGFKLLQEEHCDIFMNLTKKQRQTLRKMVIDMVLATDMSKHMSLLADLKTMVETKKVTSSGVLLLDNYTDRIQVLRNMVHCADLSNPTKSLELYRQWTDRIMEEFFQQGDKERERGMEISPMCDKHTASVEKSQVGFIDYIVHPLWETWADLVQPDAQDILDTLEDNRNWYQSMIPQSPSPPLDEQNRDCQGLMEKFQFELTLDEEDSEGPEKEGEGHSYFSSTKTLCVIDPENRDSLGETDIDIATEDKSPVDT
Cytochrome P450 1A2 (Homo sapiens), sequence (P05177 whole entry, looked up): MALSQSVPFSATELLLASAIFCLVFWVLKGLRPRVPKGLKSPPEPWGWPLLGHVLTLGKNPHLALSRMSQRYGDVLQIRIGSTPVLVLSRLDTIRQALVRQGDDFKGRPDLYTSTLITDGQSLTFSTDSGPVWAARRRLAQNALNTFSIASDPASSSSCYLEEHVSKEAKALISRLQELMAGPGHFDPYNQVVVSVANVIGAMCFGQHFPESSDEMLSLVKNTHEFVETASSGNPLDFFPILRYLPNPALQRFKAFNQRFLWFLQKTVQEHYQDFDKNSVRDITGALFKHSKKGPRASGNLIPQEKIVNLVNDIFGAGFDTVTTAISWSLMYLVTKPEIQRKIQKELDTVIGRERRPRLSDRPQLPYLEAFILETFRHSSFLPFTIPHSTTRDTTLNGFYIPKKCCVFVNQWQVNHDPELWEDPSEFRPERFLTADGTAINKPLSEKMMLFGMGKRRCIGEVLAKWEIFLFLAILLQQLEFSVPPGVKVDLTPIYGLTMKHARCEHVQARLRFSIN
Glucocorticoid receptor (Homo sapiens), sequence (P04150 whole entry, looked up): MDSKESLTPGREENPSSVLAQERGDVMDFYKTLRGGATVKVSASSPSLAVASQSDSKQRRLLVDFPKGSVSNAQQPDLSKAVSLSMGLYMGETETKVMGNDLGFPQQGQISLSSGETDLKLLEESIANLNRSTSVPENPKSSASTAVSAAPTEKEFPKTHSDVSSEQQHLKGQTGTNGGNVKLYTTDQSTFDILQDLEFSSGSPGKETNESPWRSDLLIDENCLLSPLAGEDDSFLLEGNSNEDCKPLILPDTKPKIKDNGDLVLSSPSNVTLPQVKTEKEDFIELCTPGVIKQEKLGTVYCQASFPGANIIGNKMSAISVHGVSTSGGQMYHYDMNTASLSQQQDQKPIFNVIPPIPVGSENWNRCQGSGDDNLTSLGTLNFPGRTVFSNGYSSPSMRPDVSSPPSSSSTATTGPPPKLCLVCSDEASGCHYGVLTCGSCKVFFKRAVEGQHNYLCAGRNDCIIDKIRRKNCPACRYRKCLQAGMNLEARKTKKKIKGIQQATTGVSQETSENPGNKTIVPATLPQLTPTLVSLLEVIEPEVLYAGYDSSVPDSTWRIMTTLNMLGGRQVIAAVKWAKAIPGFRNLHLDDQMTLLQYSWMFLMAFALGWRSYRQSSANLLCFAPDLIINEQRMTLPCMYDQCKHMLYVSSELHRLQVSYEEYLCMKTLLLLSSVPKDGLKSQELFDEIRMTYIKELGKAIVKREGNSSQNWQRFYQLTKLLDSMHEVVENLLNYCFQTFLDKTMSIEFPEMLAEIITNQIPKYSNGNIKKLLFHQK
Lysosomal acid glucosylceramidase (Homo sapiens), sequence (P04062 whole entry, looked up): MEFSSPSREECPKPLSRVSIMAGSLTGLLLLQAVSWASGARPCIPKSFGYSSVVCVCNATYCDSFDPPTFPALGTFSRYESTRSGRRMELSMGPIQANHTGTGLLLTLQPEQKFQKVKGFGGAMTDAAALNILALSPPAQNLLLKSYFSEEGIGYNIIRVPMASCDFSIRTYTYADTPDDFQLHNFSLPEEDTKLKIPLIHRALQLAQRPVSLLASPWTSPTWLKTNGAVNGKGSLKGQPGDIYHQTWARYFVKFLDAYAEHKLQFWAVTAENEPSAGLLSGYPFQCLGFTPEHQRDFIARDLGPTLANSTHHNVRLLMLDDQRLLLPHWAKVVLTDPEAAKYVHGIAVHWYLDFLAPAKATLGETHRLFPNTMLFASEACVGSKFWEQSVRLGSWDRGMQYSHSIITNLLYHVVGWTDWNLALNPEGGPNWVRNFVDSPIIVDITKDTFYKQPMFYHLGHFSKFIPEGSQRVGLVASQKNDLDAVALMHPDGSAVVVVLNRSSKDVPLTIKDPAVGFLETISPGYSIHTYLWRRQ
Cytochrome P450 2C9 (Homo sapiens), sequence (P11712 whole entry, looked up): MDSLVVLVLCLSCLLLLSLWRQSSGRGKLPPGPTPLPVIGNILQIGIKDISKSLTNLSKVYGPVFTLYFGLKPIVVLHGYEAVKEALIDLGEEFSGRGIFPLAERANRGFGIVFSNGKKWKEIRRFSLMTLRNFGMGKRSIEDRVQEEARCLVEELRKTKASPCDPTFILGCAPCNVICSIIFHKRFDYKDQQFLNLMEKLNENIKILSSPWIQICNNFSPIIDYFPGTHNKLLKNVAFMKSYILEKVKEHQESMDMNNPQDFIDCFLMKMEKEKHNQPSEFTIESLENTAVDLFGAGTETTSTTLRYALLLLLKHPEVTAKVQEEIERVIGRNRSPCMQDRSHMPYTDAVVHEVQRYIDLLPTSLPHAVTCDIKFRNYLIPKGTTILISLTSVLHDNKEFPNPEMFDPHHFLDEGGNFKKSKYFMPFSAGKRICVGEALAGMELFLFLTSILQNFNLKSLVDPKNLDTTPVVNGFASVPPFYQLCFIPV

Turning to `Cn1c(=O)c(-c2ccc(F)cc2)nc2cnc(Oc3ccccc3)nc21`, the Potency was greater than 11.4 µM in [1], 0.316 µM (active) in assay [3], greater than 9.22 µM in assay [6] and greater than 46 µM in assay [7]. For the same molecule, the values for the activity change, negative = inhibition in [2] and in assay [4] were 14.3% and 5.5%, respectively. For the same molecule, the activity, negative = inhibition in [5] is -0.989%. In addition, the Potency entry in assay [8], in [9] and in assay [10] was “inactive” in each case. In addition, the result in assay [11] was inactive.
In the case of `O=c1c(-c2cc(F)cc(F)c2)nc2cnc(Oc3ccccc3)nc2n1C1CC1`, the Potency in assay [1] was greater than 11.4 µM; in assay [3], 2.51 µM (active); in [6], greater than 9.22 µM; in assay [7], greater than 46 µM. Further, the activity change, negative = inhibition was -6.73% in assay [2] and -0.993% in assay [4]. In addition, in assay [5], the activity, negative = inhibition is -0.523%. The Potency entry in assay [8] and in assay [9] was “inactive” each time. For the same molecule, the activation in [12] was 7.93%. Further, in assay [11], the outcome was inactive.
For `COc1ccc(Oc2ncc3nc(C)c(=O)n(C)c3n2)cc1`, the Potency in assay [1] is greater than 11.4 µM; in assay [3], 12.6 µM (active); in assay [6] it was greater than 9.22 µM; in assay [7], greater than 46 µM. Also, the activity change, negative = inhibition is 14.2% in assay [2] and -1.39% in assay [4]. The activity, negative = inhibition in [5] is -6.21%. Besides, the Potency entry in assay [8], in assay [9] and in [13] was “inactive” each time. In addition, the outcome in assay [11] was inactive.
As to `COc1ncc2ncc(=O)n(Cc3ccc(F)cc3)c2n1`, the Potency in assay [1] is greater than 11.4 µM; in assay [3], 12.6 µM (active); in assay [6], greater than 9.22 µM; in assay [7], greater than 46 µM. The activity change, negative = inhibition in assay [2] is -11.8%; in assay [4], -5.96%. In addition, the activity, negative = inhibition in [5] is -7.56%. In addition, the Potency result in [8], in assay [9] and in assay [13] was “inactive” throughout. In addition, in [11], the result was inactive.
Turning to `Cc1nc2cncnc2n(-c2ccccc2)c1=O`, the Potency in [1] was greater than 11.4 µM; in assay [3], 10 µM (active); in assay [6], greater than 9.22 µM; in assay [7] it was greater than 46 µM. The activity change, negative = inhibition in assay [2] was -11.8%; in assay [4], -0.117%. Besides, the activity, negative = inhibition in assay [5] is -12.5%. In addition, the Potency entry in assay [8], in assay [9] and in assay [13] was “inactive” throughout. The outcome in assay [11] was inactive.
Consider `COc1ncc2nc(CCc3ccccc3)c(=O)n(CCC#N)c2n1`, for which the Potency in assay [1] was greater than 11.4 µM; in assay [3], 15.8 µM (active); in assay [6], greater than 9.22 µM; in [7], greater than 46 µM. Also, the activity change, negative = inhibition in assay [2] was -1.07%; in assay [4], -10.8%. Also, the activity, negative = inhibition in assay [5] was -4.61%. For the same molecule, the Potency result in assay [8] and in assay [9] was “inactive” each time. Besides, the activation in assay [12] is -14.7%. For the same molecule, in assay [11], the result was inactive.
Take `COCCn1c(=O)c(-c2ccc(Cl)cc2)nc2cnc(Oc3ccccc3)nc21`: the Potency in [1] is greater than 11.4 µM; in assay [3], 0.794 µM (active); in [6], greater than 9.22 µM; in assay [7] it was greater than 46 µM; in assay [14], 7.94 µM (active). The activity change, negative = inhibition is -8.55% in assay [2] and 17.4% in [4]. For the same molecule, in assay [5], the activity, negative = inhibition is -10%. In addition, the Potency result in assay [8], in assay [9] and in [13] was “inactive” throughout. In addition, the outcome in [11] was inactive.

(Values after PubChem BioAssay (NCATS).)
